# Measurements taken from PubChem BioAssay AID463173 (ICCB-Longwood Screening Facility, Harvard Medical School, 2010).
# Among all 52,000 compounds or so, about 4,300 (8.3%) were called active. What follows is part of a selection rich in actives, with near analogues and random picks from the rest. A number with no mark means an inactive call. Rule as the data show it: active = survival mostly below about 52% (no sharp cut-off); inactive = mostly above about 56%.
# Tested on: DeltatarO mutant
# Assay: S. aureus survival, RN4220 and DeltatarO strains – OD600, teichoic acid synthesis inhibitors, primary screen (AID 463173)
# Details: S. aureus RN4220 wild type/DeltatarO growth, OD600, 18 h, active compounds read low, screened at 18.75 µg/mL (by protocol)
row,SMILES,survival
1,COc1cccc(OCCSc2nc3ccccc3n2CC(=O)N2CCCCC2)c1,42% (active)
2,COc1cccc(C(=O)Nc2nc(-c3ccc(Br)cc3)ns2)c1,65%
3,CCN(C(=O)c1cc2c(Cl)nc3ccc(C)cc3c2s1)c1cc(OC)ccc1OC,61%
4,CCOc1ccc(/C=C(\C#N)C(=O)NCc2ccco2)cc1OC,113%
5,Cc1cccc(N(C)c2ccc3cc(S(=O)(=O)N4CCCC4)ccc3n2)c1,96%
6,CCOc1ccccc1CNC(=O)Cn1c(=O)c2cccn2c2ccc(F)cc21,68%
7,Cc1cccc(-c2nc(CN3CCCC(C(=O)NCCc4ccc(Cl)cc4)C3)c(C)o2)c1 (stereo not drawn),34% (active)
8,COc1ccc(N2CCN(C(=O)c3cccc4ccccc34)CC2)cc1,66%
9,CC(=O)N(Cc1cccnc1)Cc1cc2cc3c(cc2[nH]c1=O)OCCO3,84%
10,Cc1ccccc1Cn1c(COc2ccc(Cl)cc2)nc2ccccc21,114%
11,Cc1cc(Nc2ccc(Br)c(C)c2)n2nc(-c3ccco3)nc2n1,-5% (active)
12,COc1cc(NS(=O)(=O)c2cc(Br)cc3c2N(C(C)=O)C(C)C3)cc(OC)c1 (stereo not drawn),20% (active)
13,Cc1cccc2nc(-c3ccccn3)c(Nc3ccccc3)n12,24%
14,Cc1ccc(-n2c(=O)c3c(c4cc(C)ccc4n3C)n(Cc3ccc(F)cc3)c2=O)cc1,116%
15,CCOC(=O)c1cc(OC(=O)c2ccc(OC)c(OC)c2)n(-c2ccccc2)n1,67%
16,COc1cc(Cl)c(C)cc1Nc1c2c(nc3ccccc13)CCC2,70%
17,COc1cccc(/C=N/NC(=O)CSCc2ccccc2)c1O,69%

row,SMILES,survival
1,O=C1CC(c2ccccc2)Cc2[nH]c(=O)c(C(=O)Nc3ccc(F)cc3)cc21 (stereo not drawn),101%
2,CCC(c1nnnn1Cc1ccccc1)N1CCN(c2cccc(Cl)c2)CC1 (stereo not drawn),89%
3,CC(C)n1nc(CC(=O)O)c2ccccc2c1=O,79%
4,O=C(Nc1c(-c2ccccc2)nc2ccccn12)c1ccc(Br)cc1,31% (active)
5,CCc1ccc(NC(=O)C(Cc2ccccc2)NS(=O)(=O)c2ccc3c(c2)c(=O)n(C)c(=O)n3C)cc1 (stereo not drawn),45% (active)
6,COC(=O)CNC(=O)C1CCN(c2nc(C)cc(-c3ccccc3)n2)CC1,96%
7,COc1ccc2c(c1)CCc1c(C(=O)Nc3ccc(OC)cc3OC)noc1-2,180%
8,CCOC(=O)c1ccccc1NC(=O)c1c2c(nc3ccccc13)C(=O)N(C1CCCCC1)C2,75%
9,Cc1ccc(Cl)cc1N1CCN(C(=O)COCc2cc(-c3ccc4c(c3)OCO4)on2)CC1,95%
10,CCNC(=O)C1CN(S(=O)(=O)c2ccccc2)CCN1S(=O)(=O)c1ccccc1 (stereo not drawn),75%
11,O=C(C1CCCN(S(=O)(=O)c2cccc3nsnc23)C1)N1CCN(c2ccccc2Cl)CC1 (stereo not drawn),107%
12,Cc1ccc(NC(=O)c2oc3ccc(S(=O)(=O)N(C)C4CCCCC4)cc3c2C)cc1Cl,95%
13,O=C(Cn1c(=O)c2cccn2c2ccc(F)cc21)Nc1cccc(F)c1,64%
14,CCOC(=O)c1ccc(Nc2c(-c3ccc(N(C)C)cc3)nc3nc[nH]n23)cc1,102%
15,CCN(c1cccc(C)c1)S(=O)(=O)c1nnc(NC(=O)c2ccccc2Cl)s1,17% (active)
16,CCOc1ccc(C2=C(C(=O)CC)Sc3nncn3N2C(=O)CC)cc1,17% (active)
